# Measured values as given in paper PMC7819943, “Rice protein-binding microarrays: a tool to detect cis-acting elements near promoter regions in rice”.
# Over roughly 68,000 sequences, “fluorescence intensity (a.u.)” has its median near 9,100; the highest 2% begin near 16,000. The sample holds the highest values, similar sequences and a random draw of the others, so the mix is not that of the screen.
# Biological target: OsWRKY34 (Oryza sativa, UniProt Q0JBA9 1-250)
# Assay: protein-binding microarray (RPBM); PBS, 2% BSA, 51.3 ng/ul salmon testes DNA, 50 uM zinc acetate, 200 nM TF, 25 C, 1 h; high values mean tight binding
# Settings: protein: recombinant; tags: N-terminal polyhistidine and DsRed monomer fusion (pET32a); label: CyDye5-dUTP incorporated in the synthesized complementary strand; 3' TTTTT single-stranded linker to array surface; dsDNA, one strand shown
# Method in brief: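 The binding signal is fluorescence intensity per feature, in arbitrary units, read on an Axon 4000B scanner. Polyhistidine- and DsRed-tagged transcription factors (N-terminal fusions) from E. coli BL21-CodonPlus were purified on Ni–NTA and applied at 200 nM for 1 h at 25 °C to a double-stranded, BSA-blocked custom Agilent array in buffer with 50 µM zinc acetate.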
# OsWRKY34, sequence (Q0JBA9 entry or part of it): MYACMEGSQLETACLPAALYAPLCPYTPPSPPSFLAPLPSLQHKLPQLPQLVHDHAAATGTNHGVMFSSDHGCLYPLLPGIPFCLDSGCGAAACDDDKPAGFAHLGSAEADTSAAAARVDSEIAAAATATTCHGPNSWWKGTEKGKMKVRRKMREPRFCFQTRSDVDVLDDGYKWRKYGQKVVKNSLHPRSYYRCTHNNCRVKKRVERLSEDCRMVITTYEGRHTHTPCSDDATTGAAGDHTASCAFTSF
row,Sequence,binding signal
1,TTTTCTCACCACTCTCTCTTTCGTGTTCTCTCTCTCTTGTCGGAGTCACCTAGTGCAG,12500 fluorescence intensity (a.u.)
2,TAAAACTAGTCATCCCTTCATTTTATATTATAAGTTGTTTCGGAGTCACCTAGTGCAG,8290 fluorescence intensity (a.u.)
3,CTCTATTCGTTTTTCATATTATAAGTCGTTTGACGTTTTTCGGAGTCACCTAGTGCAG,9170 fluorescence intensity (a.u.)
4,TTTTTTGGTTGTTGATATGATGTTCTTTTTTCCTCATTCTCGGAGTCACCTAGTGCAG,8990 fluorescence intensity (a.u.)
5,GGGTATTTTTTAAGTAGCTAGGTGTATAATTAAATTAGTTCGGAGTCACCTAGTGCAG,8760 fluorescence intensity (a.u.)
6,GGTTTTTTCGGTTTTCGGTTGTCAGTTCGGTTTCTGTTTTCGGAGTCACCTAGTGCAG,15400 fluorescence intensity (a.u.)
7,GCATCGACCGCGCGCGTATACGTTAACGCTCACCTTTGTTCGGAGTCACCTAGTGCAG,9420 fluorescence intensity (a.u.)
8,GGGAAAGTGGTTGGCGGATATTCTTGTTTTCTTTTTTTGTCGGAGTCACCTAGTGCAG,12500 fluorescence intensity (a.u.)
9,CTATCAATTCGCTCTATTATGTCGCTCAATTCTCTCTCGCCGGAGTCACCTAGTGCAG,8650 fluorescence intensity (a.u.)
10,ACGTGTCGTTGACTTTTTATCACACGTTTAGCCATTCGTCCGGAGTCACCTAGTGCAG,30200 fluorescence intensity (a.u.)
11,AATTTGTGTGTAATTTTTTAGGATTTGTGATGTATTTGATCGGAGTCACCTAGTGCAG,9210 fluorescence intensity (a.u.)
12,CCTCATTTGCTTCTTCTTCTTCTTCCTCCTCTTTGTTTCACGGAGTCACCTAGTGCAG,9120 fluorescence intensity (a.u.)
13,TAGAGGGATGGGCTATTAAGTGTTTTATTTGGTTGGGAGACGGAGTCACCTAGTGCAG,15200 fluorescence intensity (a.u.)
14,ACGTGGAGTCACGTGACTGGGCCGTGCCACTTTTTTTTATCGGAGTCACCTAGTGCAG,9360 fluorescence intensity (a.u.)
15,CTGAAGTGAGGGAGGGGAGGAGGTGGTGGTGGTGGGGAAGCGGAGTCACCTAGTGCAG,15600 fluorescence intensity (a.u.)
16,GCAACTTTTTTTCCAAATGTTTGGCATCTGGTGTGTCATCCGGAGTCACCTAGTGCAG,8040 fluorescence intensity (a.u.)
17,TTTCCTTTACTTTGGTGGTTCTTTTTTTTTTCTTTGTTTCCGGAGTCACCTAGTGCAG,11400 fluorescence intensity (a.u.)
18,AGGAGGTGGTATTATTTTTTTTTTGGTAGAGAGGGGAGGGCGGAGTCACCTAGTGCAG,16500 fluorescence intensity (a.u.)
19,TAGAAGAGCGCGTTGACACCGTTGACTTTGGATTTTCCGTCGGAGTCACCTAGTGCAG,18700 fluorescence intensity (a.u.)
20,CCATGGCGGGGTGTATTGTTGTTGTATTTGGGGTTCTGGTCGGAGTCACCTAGTGCAG,19200 fluorescence intensity (a.u.)
21,CAGGTAATGGATTGATTGCAGGGTTGGGATTTGACCAGGTCGGAGTCACCTAGTGCAG,11300 fluorescence intensity (a.u.)
22,TTCTATGTTGTGGTTCTGTGTTTTACACTTCAGTTTTGTTCGGAGTCACCTAGTGCAG,8030 fluorescence intensity (a.u.)
23,CGTTTCTTGGCTGGTTTTCTTGGGCGGCGATCGATCGATGCGGAGTCACCTAGTGCAG,8140 fluorescence intensity (a.u.)
